# About 83,000 compounds went through this panel and 20% of them were active in at least one assay; those are over-represented in the sample as a whole.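 Activity criterion: percent growth below 10, measured after cells in 96-well plates were exposed to a single compound concentration for 48 hours.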 A number with no mark means an inactive call. Activity calls are given as the source filed them.
# Test system: T-47D breast
# Assay: NCI-60 one-dose screen, 48 h (100 = growth as untreated, 0 = no growth, -100 = all killed)
# Conditions: 10 µM
row,SMILES,growth
1,Cc1ccc2c(c1)c(Sc1ccc(C(=O)NO)cc1)c1n2CN(C)CC1,23.4%
2,O=C1NC(=S)S/C1=C\c1cccc([N+](=O)[O-])c1,90.2%
3,CCCN(CCC)c1ccc(/C=C/c2ccc3cc(OCC)ccc3n2)cc1,59.1%
4,Clc1ccc(C2=NN(c3ccccc3)[C@H](c3cn(-c4ccccc4)nc3-c3ccccc3)C2)cc1,112%
5,COc1cc(C(=O)/C=C/c2c(-c3cccs3)nc3sccn23)cc(OC)c1OC,-1.93% (active)
6,CCOC(=O)C1=C(C)N2C(=NC3=C(CCCC/C3=C\c3cc(OC)c(OC)c(OC)c3)C2c2cc(OC)c(OC)c(OC)c2)S1 (stereo not drawn),45.9%
7,CN1CCN(c2nc(-c3ccncc3)nc3sc4c(c23)CCCCCC4)CC1,90.9%
8,COc1ccc(-n2ncc3c4nc(OC)c(S(=O)(=O)c5ccccc5)cc4ccc32)cc1,57%
9,COc1ccc(C2CC(c3cc(OC)c(OC)c(OC)c3)=NN2c2ccc(S(N)(=O)=O)cc2)cc1 (stereo not drawn),55.9%
10,Cc1nn(CC(=O)O)c2c1C(=O)CC(C)(C)C2,104%
11,O=C1C(Br)=C(c2ccccc2)C(=O)C(Br)=C1c1ccccc1,73.4%
12,Cc1ccc(C)c2c1sc1nc3nc4sc5ccccc5n4c(=N)c3c(=O)n12,78.9%
13,Nc1cc(Br)c(-c2nnc(CCC(=O)c3nc4ccccc4[nH]3)o2)c(Br)c1,72.6%
14,COc1ccc(Nc2nc(NCCNc3ccnc4cc(Cl)ccc34)nc(N3CCOCC3)n2)cc1,110%
15,Cc1nc2cc(Nc3nc(N4CCOCC4)nc(N4CCN(C)CC4)n3)ccc2n1Cc1ccccc1,99.6%
16,COc1ccc(-c2nc3sc(C)cn3c2/C=C/C(=O)c2cc(OC)c(OC)c(OC)c2)cc1,50.3%
17,O=[N+]([O-])c1ccc(O)c2ncccc12,30.4%

row,SMILES,growth
1,CC1(C)N=C(N)N=C(N)N1c1cccc(/C=C/C=C/c2cccc([N+](=O)[O-])c2)c1,78.1%
2,O=c1nc(NO)[nH]c(=O)n1Cc1ccccc1,92.8%
3,C[C@@H](Oc1cc(-c2cnn(C3CC4(CCNCC4)C3)c2)cnc1N)c1c(F)ccc(Cl)c1Cl,-27.9% (active)
4,C=CC(=O)N1CC2(CC(n3nc(-c4ccc(Oc5ccccc5)cc4)c4c(N)ncnc43)C2)C1,36.4%
5,COc1ccc(OC)c(C2C(C#N)=C(N)Oc3cc(O)ccc32)c1 (stereo not drawn),86.7%
6,CC(C)(C)[Si](C)(C)OC1[C@@H](O[Si](C)(C)C(C)(C)C)[C@@H](CNC(=O)NC(=O)C(F)(F)F)O[C@H]1n1cnc2c(NC(=O)Nc3ccccc3)ncnc21 (stereo partly drawn),85.5%
7,Nc1nc(N)c(N=Nc2c(Br)cc(S(N)(=O)=O)cc2Br)c(N)n1,88.6%
8,O=C(NCc1cccnc1)c1ccc([N+](=O)[O-])o1,57%
9,Cn1c(=O)c2c(-c3ccccc3F)n(-c3ccc4c(c3)OCO4)cc2n(C)c1=O,81.3%
10,Nc1nc2c(s1)CCc1c-2c(Br)n(Cc2ccccc2)c1Br,34.3%
11,CN1CCc2c(c3ccccc3c3ccccc23)C1,55.5%
12,COc1cccc(C2C3=C(COC3=O)N(CCO)c3cc4c(cc32)CCC4)c1 (stereo not drawn),77.7%
13,O=C(Nc1ccc(F)cc1)c1ccc(C(=O)Nc2ccc(F)cc2)cc1,99.1%
14,Cc1cc(O)cc2c1[C@H]1CC[C@]3(C)[C@@H](O)CC[C@H]3[C@@H]1C=C2,96.5%
15,C[C@@H](Oc1cc(-c2cnn(C3CC4(CCCNC4)C3)c2)cnc1N)c1c(Cl)ccc(F)c1Cl (stereo partly drawn),20.4%
16,Clc1ccc(Nc2nc(Nc3ccccc3)nc(Nc3ccc(-c4cc(-c5ccc(Cl)cc5)on4)cc3)n2)cc1,71.7%
17,Cc1nc(-c2ccccc2)cc2c(O)c(C(=O)N/N=C/Cc3ccccc3)[nH]c(=O)c12,104%

# Test system: BT-549 breast
# Assay: as above
# Conditions: 10 µM unless noted
row,SMILES,growth
1,Cc1ccc2c(c1)c(Sc1ccc(C(=O)NO)cc1)c1n2CN(C)CC1,54.3%
2,O=C1NC(=S)S/C1=C\c1cccc([N+](=O)[O-])c1,81.2%
3,CCCN(CCC)c1ccc(/C=C/c2ccc3cc(OCC)ccc3n2)cc1,119%
4,Clc1ccc(C2=NN(c3ccccc3)[C@H](c3cn(-c4ccccc4)nc3-c3ccccc3)C2)cc1,112%
5,COc1cc(C(=O)/C=C/c2c(-c3cccs3)nc3sccn23)cc(OC)c1OC,5.79% (active)
6,CCOC(=O)C1=C(C)N2C(=NC3=C(CCCC/C3=C\c3cc(OC)c(OC)c(OC)c3)C2c2cc(OC)c(OC)c(OC)c2)S1 (stereo not drawn),55.1%
7,CN1CCN(c2nc(-c3ccncc3)nc3sc4c(c23)CCCCCC4)CC1,44.3%
8,COc1ccc(-n2ncc3c4nc(OC)c(S(=O)(=O)c5ccccc5)cc4ccc32)cc1,53.1%
9,COc1ccc(C2CC(c3cc(OC)c(OC)c(OC)c3)=NN2c2ccc(S(N)(=O)=O)cc2)cc1 (stereo not drawn),83.9%
10,Cc1nn(CC(=O)O)c2c1C(=O)CC(C)(C)C2,104%
11,O=C1C(Br)=C(c2ccccc2)C(=O)C(Br)=C1c1ccccc1,97.7%
12,Cc1ccc(C)c2c1sc1nc3nc4sc5ccccc5n4c(=N)c3c(=O)n12,115%
13,Nc1cc(Br)c(-c2nnc(CCC(=O)c3nc4ccccc4[nH]3)o2)c(Br)c1,40.6%
14,COc1ccc(Nc2nc(NCCNc3ccnc4cc(Cl)ccc34)nc(N3CCOCC3)n2)cc1,83.7%
15,Cc1nc2cc(Nc3nc(N4CCOCC4)nc(N4CCN(C)CC4)n3)ccc2n1Cc1ccccc1,103%
16,COc1ccc(-c2nc3sc(C)cn3c2/C=C/C(=O)c2cc(OC)c(OC)c(OC)c2)cc1,59.9%
17,O=[N+]([O-])c1ccc(O)c2ncccc12,55.2%

row,SMILES,growth
1,CC1(C)N=C(N)N=C(N)N1c1cccc(/C=C/C=C/c2cccc([N+](=O)[O-])c2)c1,46.1%
2,O=c1nc(NO)[nH]c(=O)n1Cc1ccccc1,103%
3,C[C@@H](Oc1cc(-c2cnn(C3CC4(CCNCC4)C3)c2)cnc1N)c1c(F)ccc(Cl)c1Cl,58.6%
4,C=CC(=O)N1CC2(CC(n3nc(-c4ccc(Oc5ccccc5)cc4)c4c(N)ncnc43)C2)C1,29.9%
5,COc1ccc(OC)c(C2C(C#N)=C(N)Oc3cc(O)ccc32)c1 (stereo not drawn),94.1%
6,CC(C)(C)[Si](C)(C)OC1[C@@H](O[Si](C)(C)C(C)(C)C)[C@@H](CNC(=O)NC(=O)C(F)(F)F)O[C@H]1n1cnc2c(NC(=O)Nc3ccccc3)ncnc21 (stereo partly drawn),96%
7,Nc1nc(N)c(N=Nc2c(Br)cc(S(N)(=O)=O)cc2Br)c(N)n1,100%
8,O=C(NCc1cccnc1)c1ccc([N+](=O)[O-])o1,4.28% (active)
9,Cn1c(=O)c2c(-c3ccccc3F)n(-c3ccc4c(c3)OCO4)cc2n(C)c1=O,95.1%
10,Nc1nc2c(s1)CCc1c-2c(Br)n(Cc2ccccc2)c1Br,93.7%
11,CN1CCc2c(c3ccccc3c3ccccc23)C1,94.7%
12,COc1cccc(C2C3=C(COC3=O)N(CCO)c3cc4c(cc32)CCC4)c1 (stereo not drawn),1.24% (active)
13,O=C(Nc1ccc(F)cc1)c1ccc(C(=O)Nc2ccc(F)cc2)cc1,112%
14,Cc1cc(O)cc2c1[C@H]1CC[C@]3(C)[C@@H](O)CC[C@H]3[C@@H]1C=C2,100%
15,C[C@@H](Oc1cc(-c2cnn(C3CC4(CCCNC4)C3)c2)cnc1N)c1c(Cl)ccc(F)c1Cl (stereo partly drawn),73.4%
16,Clc1ccc(Nc2nc(Nc3ccccc3)nc(Nc3ccc(-c4cc(-c5ccc(Cl)cc5)on4)cc3)n2)cc1,59.1%
17,Cc1nc(-c2ccccc2)cc2c(O)c(C(=O)N/N=C/Cc3ccccc3)[nH]c(=O)c12,105%
